The structures appear in SMILES notation. Inconclusive results are not listed. The source made the active and inactive calls. Unless noted, the call rests on the fitted dose curve; in most records, active means well fitted curve in the direction sought with a large enough effect; inconclusive means small, poorly fitted or top-dose-only effect, or another doubt; inactive means no such curve, though single readings can be large; an effect the other way counts as inactive or inconclusive.

A short description of assay [1]: Confirmation and Secondary Assay for Modulators of Hemoglobin Beta Chain Splicing at IVS2 705 locus (AID 930).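 Further: HeLa cells stably expressing the EGFP-705 splicing reporter; GFP fluorescence per well restored by corrected splicing of the IVS2-705 intron in EGFP; % of control where 0% means no effect.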 In outline: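 Stable HeLa line with EGFP disrupted by mutant beta-globin intron 2 (705). Overnight attachment, then 2 days of compound at 37C, 5% CO2. Signal: peak GFP intensity summed over objects 5-250 µm.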
Assay [2] in a line: qHTS Assay for Lipid Storage Modulators (AID 1519; calls by dose curve). The settings on record: Drosophila S3 cells, BODIPY lipid droplet/cell ratio, laser cytometry, cells loaded with oleic acid; for activity change, negative = inhibition: at 57.5 µM (top of the series). The procedure, abridged: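 Cells seeded at 5,000 per well were treated with compounds over a concentration series and loaded with oleic acid (400 uM, as added). Lipid droplet fluorescence (488 nm excitation, 500-530 nm channel) was read by laser-scanning cytometry and normalized to 20 uM Triacsin C.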

Assay [3] concerns the target Luciferin 4-monooxygenase (Photinus pyralis) (UniProt P08659). Description: Biochemical firefly luciferase enzyme assay for NPC (AID 624030).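 Further: purified P. pyralis luciferase at 10 nM with luciferin and ATP substrate; 0% = DMSO and -100% = full luciferase inhibition by PTC124 control; nearly all actives have a fitted effect of over 70% in size.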 The procedure, abridged:
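Purified P. pyralis luciferase at 10 nM in 50 mM Tris Acetate (final), luminescence read within 5 minutes of enzyme addition to compounds. Activity normalised to PTC124 versus DMSO; concentration-response curves classed by r2, magnitude and activity.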

Assay [4] can be described thus: P-glycoprotein substrates identified in KB-8-5-11 adenocarcinoma cell line, qHTS therapeutic library screen (AID 1346987). Further: on the % scale 0 is the no-effect control and ±100 the full control effect; nearly all actives have a fitted effect of over 65% in size. In outline:
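Compounds are pinned in dose-response onto KB-8-5-11 cells (500 cells/well, colchicine-free medium) and left 72 h at 37 degree C. CellTiter-Glo luminescence then yields AC50 values.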

Assay [5] has as its system KB-3-1. Description: Cytotoxic Profiling of Annotated Libraries Using Quantitative High-Throughput Screening (AID 1296008). Further: on the % scale 0 is the no-effect control and ±100 the full control effect; nearly all actives have a fitted effect of over 60% in size. The note with it: Five cell lines viability, CellTiter-Glo ATP luminescence, 48-72 h; max response: stronger effect = lower value. In outline:
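Cells exposed to compounds for 48 or 72 hr at 37 degrees Celsius. Viability read as ATP-coupled luminescence with CellTiter-Glo after 10 min at room temperature.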

Assay [6] is described as follows: Drug repurposing screens with cells derived from glioblastoma tumor samples (AID 1345199). Further: on the % scale 0 is the no-effect control and ±100 the full control effect; nearly all actives have a fitted effect of over 40% in size. The note with it: GBM patient neurospheres viability, ATP luminescence, 48 h; Potency: tumour line A; series mostly up to 45.9 µM. The procedure, abridged:
(§1)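 Primary testing used CD133+ neurospheres from four GBM patients, seven concentrations, 48 h exposure and ATP-based viability; confirmation added three slower-growing patient lines.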

For assay [7], the system named is astro. Described as above. The settings on record: viability, ATP luminescence, 48 h; series mostly up to 45.9 µM. In outline:
as §1

Assay [8] in a line: qHTS Assay for Identifying Gametocytocidal Compounds (AID 743244).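 Further: on the % scale 0 is the no-effect control and ±100 the full control effect; actives lower the fluorescent signal which means gametocytes are killed.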 The note with it: P. falciparum 3D7 stage III-V gametocytes, alamarBlue, 72 h; max response: stronger effect = lower value. In outline: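 Stage III–V gametocytes of P. falciparum 3D7 were seeded at 20,000 cells/well onto pre-dispensed compounds. After 72 h, 37 °C, 5% CO2, alamarBlue was added for another 24 h.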
The nature of assay [9]: AP1 Signaling Pathway (AID 357; active means well fitted curve in either direction with a large enough effect, not every such curve was filed as active;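 further: ME-180 reporter cells stimulated with EGF at its EC50 level; on the % scale 0 is the no-effect control and ±100 the full control effect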). The procedure, abridged: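 Cells are seeded overnight, exposed to compound titrations and an EC50 level of EGF for 5 hours at 37 °C, then loaded with CCF4 dye for 2.5 hours. Beta-lactamase activity under the AP-1 element is read as a blue/green ratio.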
Assay [10] in a line: NFAT Signaling Pathway (AID 444; active means well fitted curve in either direction with a large enough effect, not every such curve was filed as active;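 further: carbachol stimulus at about its EC50 of 1 µM final; on the % scale 0 is the no-effect control and ±100 the full control effect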). The note with it: Jurkat NFAT-bla M1, carbachol, beta-lactamase ratio, 5 h. The procedure, abridged:
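Jurkat cells with NFAT-driven β-lactamase reporter and co-expressed M1 receptor, stimulated with carbachol (final 1 uM, ~EC50), compound titration, 5 h at 37 °C. CCF4 loaded 1 h at RT; 460/530 nm ratio gave %activity and AC50.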

Assay [11] can be described thus: Stat Signaling Pathway (AID 446; active means well fitted curve in either direction with a large enough effect, not every such curve was filed as active;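 further: ME-180 cervical cancer cells given 40 pM IL-6 alongside compound; SIE-controlled beta-lactamase reporter measured as 460/530 nm FRET emission ratio; on the % scale 0 is the no-effect control and ±100 the full control effect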). In outline:
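Emission at 460 and 530 nm (excitation 405 nm) reports SIE-controlled beta-lactamase in ME-180 cells. Cells received compound with 40 pM IL-6 for 5 hrs at 37 C; data scaled between 300 pM IL-6 and 125 nM JAK-inhibitor controls.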

The target of assay [12] is Mitogen-activated protein kinase 10 (Mus musculus) (UniProt Q61831). The assay can be described thus: JNK3 AlphaScreen Assay (AID 530; active means well fitted curve in either direction with a large enough effect, not every such curve was filed as active;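 further: kinase came from lysate of stimulated human HepG2 cells; signal reports phosphorylation of biotinylated GST-cJun 1-79 at Ser73 with 10 µM ATP; on the % scale 0 is the no-effect control and ±100 the full control effect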). The procedure, abridged:
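Activity was read by AlphaScreen after JNK3-containing HepG2 lysate (cytokine pre-activated) phosphorylated biotinylated GST-cJun with 10 uM ATP at room temperature. Phospho-Ser73 cJun antibody with Protein-A acceptor beads provided detection.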

Assay [13] addresses 3',5'-cyclic-AMP phosphodiesterase 4B (Homo sapiens) (UniProt Q07343). The assay can be described thus: qHTS Assay for Inhibitors of PDE-IV (AID 607; active means well fitted activation curve with a large enough effect in the main read-out, with a control signal flat, not every such curve was filed as active; further: % of control where 0% means no effect). In outline:
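The readout is membrane depolarisation from a cAMP-sensing CNG channel, detected with a potential dye at ex 535/em 590. Cells were HEK293-derived (endogenous PDE-IV) at 1000 cells/well, titrated up to 22.9 uM final.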

Assay [14] addresses Guanine nucleotide-binding protein G(i) subunit alpha-1 (Homo sapiens) (UniProt P63096). The assay can be described thus: qHTS Assay for Inhibitors of RGS12 GoLoco Motif Activity (Green Fluorophore) (AID 879).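 Further: 0% = labeled peptide with Gαi1 and full inhibition = labeled peptide alone without protein; negative values mean loss of peptide binding seen as reduced polarization.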 In outline: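 A drop in FITC polarization marked displacement of the FITC-tagged RGS12 GoLoco peptide (10 nM) from Gαi1 (50 nM). Compounds were incubated 10 min at room temperature in Tris pH 7.5 buffer containing 150 mM NaCl, 0.1 mM GDP and 0.05% NP40; unlabeled peptide titration served as control.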

The nature of assay [15]: qHTS Assay for Identification of Small Molecule Agonists for Thrombopoietin (TPO) Signaling Pathway (AID 917). Further: on the % scale 0 is the no-effect control and ±100 the full control effect. The procedure, abridged: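 Luciferase reporter (Glycoprotein IIb promoter) in IL-3-deprived Ba/F3 cells carrying human TPO receptor; compounds co-added with 26 pM TPO, incubated 24 h, 37 C. Steadylite luminescence measured after 10 min.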
For assay [16], the target named is Pyruvate kinase (Leishmania mexicana) (UniProt Q27686). Description: qHTS Validation Assay for Inhibitors of Leishmania Mexicana Pyruvate Kinase (AID 945).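 Further: 0% = DMSO only neutral control wells.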 In outline: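 Mutant LmPYK (E451W), 0.2 nM, plus 0.5 mM PEP and 0.1 mM ADP in 50 mM imidazole pH 7.2 containing 0.01% Tween 20 and 0.05% BSA. Incubated 1 h at room temperature; luminescence via PKLight, normalized to DMSO.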
Chain of Pyruvate kinase (Leishmania mexicana) (Q27686 2-499 E452W): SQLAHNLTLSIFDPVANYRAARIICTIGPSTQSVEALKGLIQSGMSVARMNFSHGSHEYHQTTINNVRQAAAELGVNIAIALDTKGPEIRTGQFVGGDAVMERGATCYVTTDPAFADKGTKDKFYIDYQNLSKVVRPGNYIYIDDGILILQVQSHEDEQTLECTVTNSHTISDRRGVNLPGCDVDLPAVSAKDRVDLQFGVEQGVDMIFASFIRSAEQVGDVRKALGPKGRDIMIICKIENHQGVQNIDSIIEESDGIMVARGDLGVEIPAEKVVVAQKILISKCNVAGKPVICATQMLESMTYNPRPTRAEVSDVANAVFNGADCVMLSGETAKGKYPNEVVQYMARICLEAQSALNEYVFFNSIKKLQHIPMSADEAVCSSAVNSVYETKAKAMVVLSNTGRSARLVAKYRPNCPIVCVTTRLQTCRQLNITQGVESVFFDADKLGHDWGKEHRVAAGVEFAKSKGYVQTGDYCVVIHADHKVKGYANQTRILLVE

The target of assay [17] is Alpha-galactosidase (Coffea arabica) (UniProt Q42656). The assay can be described thus: Counterscreen for Glucocerebrosidase Inhibitors: qHTS Assay for Coffee Bean alpha-Galactosidase at pH 4.5 (AID 957).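 Further: plate controls were enzyme alone for no effect and no enzyme for full effect.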 In outline:
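Fluorogenic qHTS at pH 4.5 (citrate buffer with Tween-20): 2 nM enzyme, 80 uM 4-MU-alpha-galactoside substrate, compound titrated 0.7 nM to 77 uM, 20 min room temperature. Glycine/NaOH stop; 4-MU read Ex 365/Em 440; Hill-equation AC50 against no-enzyme and enzyme controls.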

The target of assay [18] is Alpha-galactosidase A (Homo sapiens) (UniProt P06280). Description: Counterscreen for Glucocerebrosidase Inhibitors: qHTS Assay for Human alpha-Galactosidase at pH 4.5 (AID 992). Further: 0% is about no effect. The procedure, abridged:
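Fluorogenic 4-MU alpha-D-galactoside (80 uM) hydrolysis, 2 nM enzyme, pH 4.5 citrate buffer + 0.005% Tween-20; 20 min RT; NaOH/glycine pH 10 stop; Ex365/Em440. Compounds titrated 0.7 nM–77 uM; Hill-equation AC50.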

Assay [19] addresses alpha-glucosidase (Oryza sativa, rice) (UniProt Q653V4). The assay can be described thus: Counterscreen for Glucocerebrosidase Inhibitors: qHTS Assay for Rice alpha-Glucosidase at pH 5.0 (AID 997).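 Further: 0% = full activity with enzyme and -100% = basal without enzyme.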 In outline: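 Endpoint fluorogenic assay at pH 5.0: compounds (0.7 nM to 77 uM) titrated against 4 nM rice enzyme and 400 uM 4-MU-alpha-glucoside for 20 min at room temperature; NaOH/glycine stop, read ex 365/em 440 nm, Hill-fitted AC50.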

The target in assay [20] is Alpha-galactosidase (Coffea arabica) (UniProt Q42656). The assay can be described thus: Counterscreen for Glucocerebrosidase Inhibitors: qHTS Assay for Coffee Bean alpha-Galactosidase at pH 5.9 (AID 998).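 Further: plate controls were uninhibited enzyme for no effect and no-enzyme basal signal for full effect.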 The procedure, abridged:
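Enzyme 2 nM + cpd (0.7 nM–77 uM titration) + 4-MU-alpha-Gal 80 uM, pH 5.9 citrate/Tween-20, RT 20 min, NaOH/glycine stop pH 10, fluor 365/440. Normalized to no-enzyme and full-activity controls; Hill-fit AC50.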

The target of assay [21] is Furin (Homo sapiens) (UniProt P09958). Description: Furin counterscreen qHTS for Zika virus inhibitors (AID 1347149).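 Further: purified recombinant full-length human furin enzyme at 5 nM; fluorescence gain from furin cutting a BOC-RVRR-AMC peptide substrate over 15 min; top concentration of the series differs between compounds; plate controls were no-inhibitor control for no effect and no-enzyme control for full effect; nearly all actives have a fitted effect of over 70% in size.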 In outline: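 Counterscreen measures cleavage of 2 microM BOC-RVRR-AMC, below its ~15 microM Km, by 5 nM full-length human furin at pH 7.0 after a 15-min compound preincubation. Inhibition derives from the 15-min fluorescence increase at 37C.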
Chain of Furin (Homo sapiens) (P09958 whole entry, looked up): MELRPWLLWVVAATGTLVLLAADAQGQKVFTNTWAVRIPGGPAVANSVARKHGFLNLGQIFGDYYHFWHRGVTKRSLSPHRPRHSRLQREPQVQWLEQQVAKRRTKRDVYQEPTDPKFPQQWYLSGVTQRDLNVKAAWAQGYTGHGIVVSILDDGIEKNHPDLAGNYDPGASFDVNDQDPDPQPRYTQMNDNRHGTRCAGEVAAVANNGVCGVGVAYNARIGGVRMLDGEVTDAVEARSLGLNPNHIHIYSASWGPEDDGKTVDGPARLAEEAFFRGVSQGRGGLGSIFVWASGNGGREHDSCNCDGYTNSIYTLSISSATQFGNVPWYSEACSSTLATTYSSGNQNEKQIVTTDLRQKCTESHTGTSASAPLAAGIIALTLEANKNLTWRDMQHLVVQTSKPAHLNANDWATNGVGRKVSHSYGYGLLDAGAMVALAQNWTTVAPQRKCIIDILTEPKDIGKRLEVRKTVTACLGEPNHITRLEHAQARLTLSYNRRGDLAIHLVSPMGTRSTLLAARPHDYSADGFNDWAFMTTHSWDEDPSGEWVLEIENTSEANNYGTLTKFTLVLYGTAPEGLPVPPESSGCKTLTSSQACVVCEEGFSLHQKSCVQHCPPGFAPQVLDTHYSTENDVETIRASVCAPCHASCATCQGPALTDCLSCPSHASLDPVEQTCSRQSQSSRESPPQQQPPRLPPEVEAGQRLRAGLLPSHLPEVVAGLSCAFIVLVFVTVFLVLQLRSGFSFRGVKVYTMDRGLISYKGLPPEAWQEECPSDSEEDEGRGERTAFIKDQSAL
For assay [22], the system named is Zika virus NS2B-NS3 protease (unlinked). The assay can be described thus: Optimization of GU AMC qHTS for Zika virus inhibitors: Unlinked NS2B-NS3 protease assay (AID 1347151).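 Further: 0% = no-inhibitor control and -100% = no-enzyme control; nearly all actives have a fitted effect of over 80% in size.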 In outline: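 Fluorescence gain (340/450 nm) over 15 min at room temperature, ~20% conversion, gave percent inhibition fitted to a 4-parameter Hill equation; enzyme was unlinked NS2B-NS3 (25 nM final), pH 8.0 Tris buffer.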

The nature of assay [23]: Vero cells viability qHTS for Zika virus inhibitors (AID 1347167). Further: on the % scale 0 is the no-effect control and ±100 the full control effect. In outline: (§2)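 qHTS titration; 24-48 h compound exposure, 37 degrees C/5% CO2; DMEM, 4% FBS; CellTiter Glo ATP luminescence.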
The nature of assay [24]: HepG2 cells viability qHTS for Zika virus inhibitors (AID 1347168). Further: on the % scale 0 is the no-effect control and ±100 the full control effect. The procedure, abridged:
as §2

Assay [25] in a line: Tertiary RLuc qRT-PCR qHTS assay for Zika virus inhibitors (AID 1347169). Further: top concentration of the series differs between compounds; on the % scale 0 is the no-effect control and ±100 the full control effect; nearly all actives have a fitted effect of over 55% in size. In outline:
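Orthogonal cell-based readout: luminescence measured 1-1.5 hrs after adding live-cell Renilla substrate to Vero cells that had been infected with ZIKV-RLuc (MOI 1-2) post-compound, incubated 48-72 hrs at 37 degrees C.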

Assay [26] concerns the target Ubiquitin carboxyl-terminal hydrolase 1 (Homo sapiens) (UniProt O94782). The assay can be described thus: Inhibitors of USP1/UAF1: Pilot qHTS (AID 504865).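 Further: rhodamine fluorescence freed from ubiquitin-rhodamine substrate followed over time; top concentration of the series differs between compounds; on the % scale 0 is the no-effect control and ±100 the full control effect; nearly all actives have a fitted effect of over 35% in size.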 The procedure, abridged:
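Deubiquitinase activity followed as kinetic rhodamine fluorescence release from 150 nM Ub-Rho. 1 nM USP1/UAF1 with compound, after 15 min room-temperature preincubation, in HEPES pH 7.8 buffer containing TCEP, EDTA, BSA and Tween-20.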

The target in assay [27] is DNA dC->dU-editing enzyme APOBEC-3G (Homo sapiens) (UniProt Q9HC16). Description: qHTS for inhibitors of Vif-A3G interactions: Validation (AID 588379). Further: 0% is about no effect. In outline:
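Yellow fluorescence (Ex 488, Em 500-530) of Vif-coexpressing HeLa A3G-eYFP cells, scanned by Acumen cytometer, reports blocked A3G degradation. Cells plated at 700/well overnight at 37 deg C before compound addition, then a further overnight compound incubation at 37 deg C.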

A short description of assay [28]: qHTS for Inhibitors of the Functional Ribonucleoprotein Complex (vRNP) of Lassa (LASV) Arenavirus: LASV Primary Screen - GLuc reporter signal (AID 1347082; calls by dose curve; tested in HEK293 reporter line; further: on the % scale 0 is the no-effect control and ±100 the full control effect; nearly all actives have a fitted effect of over 60% in size).
Assay [29] can be described thus: qHTS for Inhibitors of the Functional Ribonucleoprotein Complex (vRNP) of Lassa (LASV) Arenavirus: Viability assay - alamar blue signal for LASV Primary Screen (AID 1347083; calls by dose curve; tested in HEK293 reporter line; further: on the % scale 0 is the no-effect control and ±100 the full control effect; nearly all actives have a fitted effect of over 80% in size).
A short description of assay [30]: qHTS for Inhibitors of the Functional Ribonucleoprotein Complex (vRNP) of Lymphocytic Choriomeningitis Arenaviruses (LCMV): Viability assay - alamar blue signal for LCMV Primary Screen (AID 1347085; calls by dose curve; tested in HEK293 reporter line; further: on the % scale 0 is the no-effect control and ±100 the full control effect; nearly all actives have a fitted effect of over 80% in size).
Assay [31] deals with Nucleoprotein (Lymphocytic choriomeningitis virus (strain Armstrong)) (UniProt P09992). Description: qHTS for Inhibitors of the Functional Ribonucleoprotein Complex (vRNP) of Lymphocytic Choriomeningitis Arenaviruses (LCMV): LCMV Primary Screen - GLuc reporter signal (AID 1347086; calls by dose curve).
Chain of Nucleoprotein (Lymphocytic choriomeningitis virus (strain Armstrong)) (P09992 whole entry, looked up): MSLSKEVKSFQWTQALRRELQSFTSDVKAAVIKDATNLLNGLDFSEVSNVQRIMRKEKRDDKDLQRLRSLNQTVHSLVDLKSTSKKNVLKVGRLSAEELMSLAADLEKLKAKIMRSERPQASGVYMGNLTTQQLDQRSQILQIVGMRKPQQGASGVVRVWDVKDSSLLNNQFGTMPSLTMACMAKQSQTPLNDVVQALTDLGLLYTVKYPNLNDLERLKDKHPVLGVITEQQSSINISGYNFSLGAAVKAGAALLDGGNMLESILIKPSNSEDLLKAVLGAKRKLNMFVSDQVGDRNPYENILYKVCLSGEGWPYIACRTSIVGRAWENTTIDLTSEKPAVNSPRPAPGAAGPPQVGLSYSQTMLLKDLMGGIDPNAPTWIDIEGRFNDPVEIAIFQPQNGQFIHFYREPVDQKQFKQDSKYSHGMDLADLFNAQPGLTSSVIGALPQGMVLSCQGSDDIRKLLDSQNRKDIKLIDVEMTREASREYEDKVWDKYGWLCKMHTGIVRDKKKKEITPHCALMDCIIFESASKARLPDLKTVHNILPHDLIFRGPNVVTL
The nature of assay [32]: Primary qHTS for small molecule stabilizers of the endoplasmic reticulum resident proteome: Secreted ER Calcium Modulated Protein (SERCaMP) assay (AID 1508630). In outline: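 The SH-SY5Y reporter protocol was run at 3 concentrations up to 38.3 uM (primary) or 11 concentrations (follow-up): 16 h compound, 100 nM thapsigargin for 4 h, then extracellular luciferase luminescence.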

Setting [33] is: measured here: cell count channel max response.
Setting [34] is: measured here: lipid channel max response.

Chain of Luciferin 4-monooxygenase (Photinus pyralis) (P08659 whole entry, looked up): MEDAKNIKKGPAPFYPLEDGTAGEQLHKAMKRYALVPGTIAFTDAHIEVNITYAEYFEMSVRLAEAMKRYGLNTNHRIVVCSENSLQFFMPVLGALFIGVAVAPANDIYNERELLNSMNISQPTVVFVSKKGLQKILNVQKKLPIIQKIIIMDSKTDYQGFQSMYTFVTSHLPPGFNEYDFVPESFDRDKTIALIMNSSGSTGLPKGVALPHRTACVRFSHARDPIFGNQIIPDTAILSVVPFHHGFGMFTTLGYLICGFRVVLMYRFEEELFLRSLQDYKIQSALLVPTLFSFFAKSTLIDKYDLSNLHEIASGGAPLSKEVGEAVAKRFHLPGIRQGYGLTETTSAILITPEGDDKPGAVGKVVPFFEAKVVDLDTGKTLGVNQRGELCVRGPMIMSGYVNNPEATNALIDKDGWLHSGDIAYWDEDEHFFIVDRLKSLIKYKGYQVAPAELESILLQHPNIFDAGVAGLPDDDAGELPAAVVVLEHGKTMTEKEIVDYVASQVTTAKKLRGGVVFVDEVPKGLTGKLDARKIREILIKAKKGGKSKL
Chain of Alpha-galactosidase (Coffea arabica) (Q42656 whole entry, looked up): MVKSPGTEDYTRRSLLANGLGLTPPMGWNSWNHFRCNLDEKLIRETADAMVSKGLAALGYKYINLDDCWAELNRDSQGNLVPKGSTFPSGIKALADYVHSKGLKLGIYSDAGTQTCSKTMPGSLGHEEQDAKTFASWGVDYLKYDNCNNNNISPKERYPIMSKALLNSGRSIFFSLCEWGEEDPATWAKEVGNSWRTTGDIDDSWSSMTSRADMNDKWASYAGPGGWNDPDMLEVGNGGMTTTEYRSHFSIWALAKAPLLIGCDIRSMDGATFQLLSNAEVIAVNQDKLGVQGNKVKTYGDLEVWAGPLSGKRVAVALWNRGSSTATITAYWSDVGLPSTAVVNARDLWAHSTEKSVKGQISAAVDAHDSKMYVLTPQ
Chain of 3',5'-cyclic-AMP phosphodiesterase 4B (Homo sapiens) (Q07343 whole entry, looked up): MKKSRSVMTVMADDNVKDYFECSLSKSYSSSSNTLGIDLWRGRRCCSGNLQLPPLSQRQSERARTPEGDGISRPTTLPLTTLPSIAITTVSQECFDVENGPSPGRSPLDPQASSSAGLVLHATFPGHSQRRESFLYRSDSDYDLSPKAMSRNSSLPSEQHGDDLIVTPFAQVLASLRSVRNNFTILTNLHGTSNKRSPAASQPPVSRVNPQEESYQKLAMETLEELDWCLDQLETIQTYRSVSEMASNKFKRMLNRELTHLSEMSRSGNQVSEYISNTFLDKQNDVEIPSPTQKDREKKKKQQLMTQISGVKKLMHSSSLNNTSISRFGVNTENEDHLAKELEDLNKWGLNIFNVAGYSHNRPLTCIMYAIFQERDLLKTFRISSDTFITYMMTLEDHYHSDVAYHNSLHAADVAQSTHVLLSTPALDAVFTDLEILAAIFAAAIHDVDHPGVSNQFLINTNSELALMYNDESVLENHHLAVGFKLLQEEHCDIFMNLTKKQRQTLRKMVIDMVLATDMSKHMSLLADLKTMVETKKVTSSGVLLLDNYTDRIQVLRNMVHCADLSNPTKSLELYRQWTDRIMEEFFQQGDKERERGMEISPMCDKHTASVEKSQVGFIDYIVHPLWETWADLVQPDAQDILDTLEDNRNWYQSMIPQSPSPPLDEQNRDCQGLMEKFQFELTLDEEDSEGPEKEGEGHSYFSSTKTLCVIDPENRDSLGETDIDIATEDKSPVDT
Chain of DNA dC->dU-editing enzyme APOBEC-3G (Homo sapiens) (Q9HC16 whole entry, looked up): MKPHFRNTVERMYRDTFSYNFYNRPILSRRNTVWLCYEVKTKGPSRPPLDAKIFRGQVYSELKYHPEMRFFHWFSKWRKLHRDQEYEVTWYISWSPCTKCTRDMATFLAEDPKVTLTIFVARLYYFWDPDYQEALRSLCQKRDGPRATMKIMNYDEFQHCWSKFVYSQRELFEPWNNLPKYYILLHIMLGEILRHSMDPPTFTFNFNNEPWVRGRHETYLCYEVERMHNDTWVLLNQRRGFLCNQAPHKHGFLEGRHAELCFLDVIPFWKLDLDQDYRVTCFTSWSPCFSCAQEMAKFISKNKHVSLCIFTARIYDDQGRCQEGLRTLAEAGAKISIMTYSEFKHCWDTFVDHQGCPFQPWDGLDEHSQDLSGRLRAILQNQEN
Chain of Guanine nucleotide-binding protein G(i) subunit alpha-1 (Homo sapiens) (P63096 whole entry, looked up): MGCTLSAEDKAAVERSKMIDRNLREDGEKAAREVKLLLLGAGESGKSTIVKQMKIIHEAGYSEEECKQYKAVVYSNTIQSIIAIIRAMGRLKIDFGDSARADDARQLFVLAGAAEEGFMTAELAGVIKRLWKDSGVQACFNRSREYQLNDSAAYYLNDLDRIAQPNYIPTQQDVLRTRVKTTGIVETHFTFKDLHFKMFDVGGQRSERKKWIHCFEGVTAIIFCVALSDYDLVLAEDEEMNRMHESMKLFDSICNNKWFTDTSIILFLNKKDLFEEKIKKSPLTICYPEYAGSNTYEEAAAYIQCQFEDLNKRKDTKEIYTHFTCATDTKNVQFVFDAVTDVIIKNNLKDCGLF
Chain of Alpha-galactosidase A (Homo sapiens) (P06280 whole entry, looked up): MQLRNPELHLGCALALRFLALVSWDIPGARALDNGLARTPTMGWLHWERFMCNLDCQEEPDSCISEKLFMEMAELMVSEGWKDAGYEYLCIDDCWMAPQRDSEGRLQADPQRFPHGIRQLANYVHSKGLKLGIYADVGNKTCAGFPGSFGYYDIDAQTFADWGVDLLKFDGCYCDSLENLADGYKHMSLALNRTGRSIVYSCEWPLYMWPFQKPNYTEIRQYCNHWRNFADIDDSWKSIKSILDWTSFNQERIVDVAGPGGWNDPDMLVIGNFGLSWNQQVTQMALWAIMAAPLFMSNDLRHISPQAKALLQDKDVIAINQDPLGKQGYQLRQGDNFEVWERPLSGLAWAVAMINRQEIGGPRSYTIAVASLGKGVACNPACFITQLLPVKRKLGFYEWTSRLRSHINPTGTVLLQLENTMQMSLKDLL

Take `CCN(CC)/[N+]([O-])=N/O`: the compound was called inactive in assay [1]. Besides, the activity change, negative = inhibition in [2] is 8.09% (inactive). Further, the figures for the max response in [2] (setting [33]), in assay [2] (setting [34]) and in assay [5] were -15%, -4.74% and -8.01% (inactive), respectively. Besides, the Potency result in assay [3], in [4], in assay [6] and in assay [7] was “inactive” each time.

In the case of `O=C1CN=C(c2ccccc2)c2cc(Cl)ccc2N1`, the Potency result in [3], in assay [4], in assay [6] and in [7] was “inactive” throughout. The values for the max response in assay [8] and in [5] were 38.4% (inactive) and -13.7% (inactive), respectively.

As for `CN1CC[C@@]23CCCC[C@@H]2[C@@H]1Cc1ccc(O)cc13`, the result in assay [9], in [11], in assay [12], in assay [14], in assay [15] and in assay [16] was inactive. Moreover, the compound was called inactive in [17], in [18], in assay [19], in assay [20] and in assay [22]. The results for the activity change, negative = inhibition in assay [10] (at 17.2 µM (top of the series)) and in assay [10] (at 38 µM (top of the series)) were -12.7% (inactive) and -7.37% (inactive), respectively. In addition, the Potency result in assay [13], in assay [3], in assay [4], in assay [21], in assay [23] and in assay [24] was “inactive” throughout. Further, the Potency result in assay [25] and in assay [7] was “inactive” throughout. In addition, the figures for the max response in [8] and in assay [5] were 4.44% (inactive) and -20.8% (inactive), respectively.

On to `Clc1ccc([C@@H]2C[C@H]3CC[C@@H]2N3)cn1`, for which the result in [12] was inactive. The Potency result in assay [13], in assay [26], in assay [27], in assay [28], in [29] and in [30] was “inactive” throughout. Moreover, the Potency result in assay [31], in assay [32], in [6] and in [7] was “inactive” each time. In assay [2], the activity change, negative = inhibition is -3.65% (inactive). Also, the max response in assay [2] (setting [33]) is 0.171%; in [2] (setting [34]), -1.79%; in assay [8], 7.9% (inactive); in assay [5] it was -6.98% (inactive).

Source of the values: PubChem BioAssay (NCATS).
